# High-throughput results as filed in PubChem BioAssay.
# A549 viability: counter-screen for Nrf2 inhibitors: cytotoxicity in A549 cells; Potency, µM (top dose mostly 46 µM), actives largely listed as inhibitors; actives 0.16% (n = 390,000); A549 ARE-Fluc cells, CellTiter-Fluor viability, 18-24 h
#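 Cytotoxicity counterscreen: CellTiter-Fluor fluorescence was measured in A549 ARE_Fluc cells after 18-24 h of compound exposure in a concentration series. The subsequent BugLite luminescent read reports ARE-luciferase activity.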
# Pin1 inhibitor: blocks the human prolyl isomerase Pin1; actives 0.009% (n = 390,000); Potency, µM (series often up to 115 µM), hits mostly inhibitors; Pin1 FP peptide displacement, HiFluor488, 10 min; Q13526; active means well fitted inhibition curve with a large enough effect in the polarisation, with a control signal flat, not every such curve was filed as active; inconclusive means small, poorly fitted or top-dose-only effect, or effect the other way, or a change in a side signal; inactive means no such curve, though single readings can be large or run the other way; the % refers to the polarisation
# Target sequence (Q13526 whole entry, looked up): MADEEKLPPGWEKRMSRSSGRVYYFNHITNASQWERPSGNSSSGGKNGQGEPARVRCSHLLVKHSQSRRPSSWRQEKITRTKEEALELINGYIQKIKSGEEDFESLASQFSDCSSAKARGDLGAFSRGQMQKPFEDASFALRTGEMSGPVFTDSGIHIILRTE
# Nrf2 block: inhibitors of Nrf2 signaling; A549 ARE-Fluc reporter, luciferase luminescence, 18-24 h; Potency, µM (highest dose often 46 µM), most hits filed as inhibitors; actives 2.1% (n = 360,000); further: nearly all actives have a fitted effect of over 60% in size
#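 Cells were seeded and rested 2 h, then exposed to compounds for 18-24 h. CellTiter-Fluor was read first as a viability measure. BugLite was added 15 min before the final luminescent read of ARE-luciferase activity in A549 cells.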
# Nrf2 ARE act: activators of Nrf2 (ARE) signaling; AREc32 ARE-luciferase reporter (MCF7-derived line), luminescence, 24 h; actives 0.31% (n = 410,000); Potency, µM (series often up to 46.1 µM), most hits filed as activators; further: nearly all actives have a fitted effect of over 65% in size
#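 For detection, Steady-Glo was added and plates sat 30 min at RT; before that, AREc32_Fluc cells grown overnight in OPTI-MEM/5% FBS had been treated with 23 nL compound for 24 hr at 37 deg C.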
# Hits are given with their value; . = inactive; ? = inconclusive; / = no result given; [ ] = remark or other dose. Only some compounds are listed: those with a hit (about 2.2% of all), similar ones and a draw of the others. Unless noted, the call rests on the fitted dose curve; in most records, active means well fitted curve in the direction sought with a large enough effect; inconclusive means small, poorly fitted or top-dose-only effect, or another doubt; inactive means no such curve, though single readings can be large; an effect the other way counts as inactive or inconclusive.
SMILES,A549 viability,Pin1 inhibitor,Nrf2 block,Nrf2 ARE act
CC1Cc2cc(S(=O)(=O)NCc3ccccc3)ccc2N1C(=O)C1CC1 (stereo not given),.,.,?,.
O=C(COC(=O)/C=C/c1ccco1)Nc1ccccc1,.,.,.,?
CCCCN(CCCC)S(=O)(=O)c1ccc(C(=O)Nc2nnc(CSC)o2)cc1,.,.,7.3µM,.
Clc1ccc(-c2nnc(Sc3nc4ccccc4o3)c3ccccc23)cc1,.,.,18µM,?
O=C(CCCn1c(=O)c2sccc2n(Cc2c(F)cccc2Cl)c1=O)NCc1ccccc1,.,.,.,.
COc1cccc(NS(=O)(=O)c2ccc3c(c2)CCN3C(C)=O)c1,.,.,10.3µM,.
COc1cccc(-c2csc(N3CCN(C(=S)Nc4ccc(Cl)cc4)CC3)n2)c1,.,?,21µM,.
CCc1nn2c(=O)cc(-c3ccncc3)nc2s1,.,.,.,/
c1cnc2c(c1)ccc1cccnc12,?,.,5.8µM,.
CC12CCC=CC1C(c1ccc3ccccc3c1C=Cc1ccccc1)N(Cc1ccccc1)C2=O (stereo not given),.,.,.,/
CCOC(=O)C1CCN(C(c2cccnc2)c2c(NC(=O)c3ccco3)sc(C)c2C)CC1 (stereo not given),.,.,15µM,.
COc1ccc2nc(N(CCN(C)C)C(=O)/C=C/c3cccs3)sc2c1,.,.,.,10µM
COc1ccc(CCC(=O)NC2CC(=O)N(c3ccc(C)c(C)c3)C2)cc1 (stereo not given),.,.,/,.
O=C(Nc1ccccc1)N1N=C(c2cccs2)CC1c1cccs1 (stereo not given),.,.,23µM,.
CCc1ccc(S(=O)(=O)Nc2ccc3c(c2)sc(=O)n3C)cc1,.,.,/,.
Clc1cc2c(cc1/C=N/Nc1nc(N3CCOCC3)nc(N3CCOCC3)n1)OCO2,.,.,.,.
CCOc1ccc(CCNC(=O)c2ccc(Cn3c(=O)c4cccn4c4cccnc43)cc2)cc1,?,.,12µM,.
OC(C1=CC(=Cc2ccncc2)c2ccccc21)c1ccncc1 (stereo not given),.,.,20.6µM,?
Cc1ccc(S(=O)(=O)N2CCN(c3ccc(C(F)(F)F)cc3[N+](=O)[O-])CC2)cc1,.,.,16µM,.
CCCN(CCC)S(=O)(=O)c1ccc(C(=O)Nc2nnc(CSC)o2)cc1,.,?,9.2µM,.
Cc1ccc2nc(CSc3nc(C)nc4c3oc3ccccc34)[nH]c2c1,?,?,18µM,.
O=C(NCC(c1cccs1)N1CCOCC1)c1ccccc1NS(=O)(=O)c1cccc([N+](=O)[O-])c1 (stereo not given),?,.,21µM,.
Cc1ccc(NS(=O)(=O)c2cc3c(cc2F)NC(=O)CC3)cc1C,.,.,.,/
Cc1nn(C)cc1C(C)NC(=O)c1cc(COc2cccc3cnccc23)on1 (stereo not given),.,.,10µM,.
COc1ccc2nc(-c3ccc(F)cc3)sc2c1,.,?,?,.
SMILES,A549 viability,Pin1 inhibitor,Nrf2 block,Nrf2 ARE act
Cc1c2ccncc2cc2c1[nH]c1ccccc12,?,.,.,.
COc1ccc(C(=O)C[n+]2ccc(N(C)C)cc2)cc1,.,.,21µM,.
Cn1c(=O)oc2cc(S(=O)(=O)N3CCCC(C(=O)NCCc4ccc(Cl)cc4)C3)ccc21 (stereo not given),.,.,.,.
Cc1sc(NC(=O)c2ccco2)c(C(c2cccnc2)N2CCN(c3ccc(F)cc3)CC2)c1C (stereo not given),.,.,15µM,.
O=C(Nc1ccccc1Cc1ccccc1)c1ccccc1NS(=O)(=O)c1ccc(Cl)s1,?,.,18µM,.
CC(C)c1ccc(Nc2ncnc3onc(-c4ccc(F)cc4)c23)cc1,.,.,.,.
O=C(OC(C(=O)Nc1ccc([N+](=O)[O-])cc1Br)c1ccccc1)c1ccccc1 (stereo not given),.,.,23µM,.
Cc1ccccc1-c1nc2scc(CCNS(=O)(=O)c3ccccc3)n2n1,.,.,/,.
COc1ccc([C@@H]2C(C#N)=C(N)S[C@@H](c3ccccc3)[C@@H]2[N+](=O)[O-])cc1,.,.,21µM,.
CCN(CC)c1ccc2c(c1)oc(=O)c1c(Cl)cc(=O)oc12,?,?,.,8.9µM
CCC(C)(C)NC(=O)Cn1c(=O)ccc2cc(S(=O)(=O)N3CCC(C)CC3)ccc21,.,?,/,.
N#Cc1ccsc1NC(=O)CSc1ncnc2ccccc12,.,?,?,12.6µM
COc1ccc(CNc2ncc(-c3ccc(F)cc3)n2C)c2ccccc12,.,.,21µM,.
Cc1ccc(Cc2c(C)nc3c(-c4ccccc4)c(C)[nH]n3c2=O)cc1,.,.,.,.
Cc1ccccc1C1=NC(C(F)(F)F)(C(F)(F)F)c2c(n(C)c(=O)n(C)c2=O)N1,.,.,.,.
O=C(c1cc(S(=O)(=O)N2CCCCC2)ccc1Cl)N1CCOCC1,.,.,.,.
O=[N+]([O-])c1ccc(Oc2ccc(/C=N/O)cc2)nc1,.,.,.,.
CCc1ccc(NC(=O)c2sc(-n3nc(C)c(CCC(C)C)c3C)nc2C)cc1,.,.,.,.
O=C(CSc1nc2nn(-c3ccccc3)c(=O)c-2c2n1CCCCC2)Nc1cccc(F)c1,.,.,9.2µM,.
COc1ccccc1-c1c(C)nn2c(N3CCN(Cc4ccccc4)CC3)cc(C)nc12,.,.,23µM,.
Cc1ccc(N2CCN(S(=O)(=O)c3ccc4c(c3)CC(=O)N4)CC2)cc1,.,.,.,/
Oc1ccccc1Oc1c(F)c(F)nc(N2CCCC2)c1F,.,?,.,.
Cc1ccc2nc(N3CCN(Cc4nnnn4C4CCCC4)CC3)c(C#N)cc2c1,.,.,23.1µM,.
Cc1ccc(S(=O)(=O)Nc2ccc3c(c2)CCC3)cc1,?,.,11.6µM,.
CC(C)Cn1c([N+](=O)[O-])nc2c1c(=O)[nH]c(=O)n2C,?,.,.,?
SMILES,A549 viability,Pin1 inhibitor,Nrf2 block,Nrf2 ARE act
O=C(NC(=S)Nc1ccccc1Cl)c1ccco1,.,.,?,13µM
CCC(=O)N1CCN(c2ccc(Cl)cc2NC(=O)c2ccc([N+](=O)[O-])o2)CC1,.,.,.,11.2µM
N#C/C(=C/c1ccccc1[N+](=O)[O-])c1nnc2n1CCCCC2,.,.,.,.
CCOC(=O)c1ccc(-c2ccc3ncnc(NCc4cccs4)c3c2)o1,?,.,.,/
O=C(NC(=S)Nc1ccccc1N1CCCC1)c1ccco1,.,?,.,14µM
O=c1[nH]n(Cc2ccccc2)c(=O)c2ccccc12,.,.,/,5µM
CCCCN(C)C(=O)c1ccc2c(c1)N(Cc1ccc(F)cc1)C(=O)c1ccccc1S2(=O)=O,?,.,16.4µM,.
O=C1NC(c2ccccc2)=N/C1=C/c1ccco1,.,?,?,3.98µM
Cc1ccc(C(=O)N2c3ccc(C)cc3C(C)(c3ccccc3)CC2(C)C)cc1 (stereo not given),.,.,.,.
CCCN=C1N/C(=C\c2ccco2)C(=O)N1c1ccccc1,.,?,.,.
Cc1cc(C)c2c(n1)SCCN2C(=O)Nc1ccc(C(=O)Nc2ccc(C(C)C)cc2)cc1,.,.,.,.
O=C(CCl)Nc1ccc(S(=O)(=O)NC2=NCCCCC2)cc1,?,.,?,.
